# Assay outcomes as filed in PubChem BioAssay.
# HP1b chromo inh: inhibitors of HP1-beta chromodomain binding to methylated histone tails. AID 540317. hit rate 0.56% among 390,000. P83916. Potency, µM (titrated, usually from 114 µM), for inactives: at the top dose activity change, negative = inhibition, hits mostly inhibitors. AlphaScreen HP1-beta / biotin-H3K9me3 peptide binding; also: nearly all actives have a fitted effect of over 70% in size
# Target sequence (P83916 whole entry, looked up): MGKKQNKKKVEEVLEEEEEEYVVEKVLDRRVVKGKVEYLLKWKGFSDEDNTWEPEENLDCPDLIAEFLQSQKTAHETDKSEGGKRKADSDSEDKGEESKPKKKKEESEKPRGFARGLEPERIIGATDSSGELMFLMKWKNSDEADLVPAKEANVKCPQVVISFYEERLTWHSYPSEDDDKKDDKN
#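 AlphaScreen: HP1-beta (50 nM) preformed 30 min with biotin-H3(1-18)K9me3 peptide (50 nM) in PBS pH 7.4, 0.01% Tween-20. Compound added for 30 min at RT, then streptavidin donor/nickel chelate acceptor beads (10 ug/mL) for 30 min.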
# Sfp PPTase inh: blocks B. subtilis Sfp PPTase activity; Biochemical Sfp PPTase activity, qHTS; hit rate 3.5% among 310,000; Potency, µM, inactives show largest response in the series, negative = inhibition, actives largely listed as inhibitors; Q9F4F7;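 also: the enzyme is Sfp with the accession as filed and its product quenches rhodamine fluorescence; 0% = enzyme reaction without inhibitor and -100% = no enzyme wells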
#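 After 15 min at room temperature with compound, 15 nM Sfp received 5 uM rhodamine-CoA plus 12.5 uM BHQ-2-ybbR (50 mM Hepes pH 7.6, 10 mM MgCl2). Rate came from the fluorescence difference over 30 min, ex 525/em 598 nm.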
# JMJD2A Tudor: JMJD2A Tudor domain (human) inhibition; AlphaScreen JMJD2A-Tudor / H3K4me3 peptide binding; Potency, µM (highest dose often 114 µM), for the others: at the highest dose activity change, negative = inhibition, usual class: inhibitors; hit rate 4.4% among 390,000; also: % is scaled to controls: 0 for no effect and ±100 for the full control effect; nearly all actives have a fitted effect of over 50% in size
# ALOX12 inh: ALOX12 (human) lipoxygenase inhibition | Potency, µM (doses to about 108 µM), without a hit: top-dose activity change, negative = inhibition, usual class: inhibitors | purified 12hLO, xylenol orange hydroperoxide absorbance | P18054 | hit rate 1.1% among 580,000; also: % is scaled to controls: 0 for no effect and ±100 for the full control effect
#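 Hydroperoxide product was detected by ferrous iron/xylenol orange as the 573 to 405 nm absorbance ratio. Arachidonic acid at 40 uM (final) was turned over for 30 min at room temperature by 150 nM human 12hLO, pH 7.0 Hepes buffer, after 15 min compound preincubation.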
# G9a block: G9a (human) methyltransferase inhibition; hit rate 8.8% among 350,000; Q96KQ7; Potency, µM (series often up to 102 µM), inactives show at the top dose activity, negative = inhibition, usual class: inhibitors; G9a H3K9 monomethylation, AlphaScreen, 2 h; AID 504332; also: % is scaled to controls: 0 for no effect and ±100 for the full control effect; nearly all actives have a fitted effect of over 75% in size
# Target sequence (Q96KQ7 913-1193 limits assumed): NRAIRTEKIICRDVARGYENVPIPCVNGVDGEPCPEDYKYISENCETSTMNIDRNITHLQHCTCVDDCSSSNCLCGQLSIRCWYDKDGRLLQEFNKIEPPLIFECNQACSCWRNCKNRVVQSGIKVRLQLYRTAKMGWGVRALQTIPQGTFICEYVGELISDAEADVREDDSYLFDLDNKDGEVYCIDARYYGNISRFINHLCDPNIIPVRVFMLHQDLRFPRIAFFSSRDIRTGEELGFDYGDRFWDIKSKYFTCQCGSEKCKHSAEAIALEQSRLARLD
#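 Methyltransferase reactions run at room temperature for 2 h (20 nM enzyme, 500 nM biotin-H3K9 peptide, 20 uM SAM) after a 15 min compound preincubation; product detected by AlphaScreen beads and anti-H3K9me1 antibody.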
# BAZ2B block: inhibitors of human BAZ2B bromodomain | hit rate 4.4% among 360,000 | Potency, µM (top dose mostly 114 µM), without a hit: at the top dose activity change, negative = inhibition, usual class: inhibitors | AlphaScreen BAZ2B-H3K14Ac peptide displacement | Q9UIF8 | AID 504333; also: % is scaled to controls: 0 for no effect and ±100 for the full control effect; nearly all actives have a fitted effect of over 60% in size
#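 Multi-concentration screen (max 110 uM) measuring displacement of acetylated histone H3 peptide from BAZ2B by AlphaScreen, using 50 nM protein, 50 nM peptide and 10 ug/mL streptavidin donor plus Ni-chelate acceptor beads.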
# * = called active by the depositor; i = inactive; ? = inconclusive; / = no result given; ! = not confirmed by another sample; [ ] = dose if it differs, or a comment. This is a sample that favours compounds with a hit; in the whole collection about 8.7% have one here. Calls follow the shape of the dose curve; as a rule, active = well fitted curve in the direction sought with a large enough effect; inconclusive = small, poorly fitted or top-dose-only effect, or another doubt; inactive = no such curve, though single readings can be large; an effect the other way counts as inactive or inconclusive. Potency is read from the fitted curve at half-maximal effect.
SMILES,HP1b chromo inh,Sfp PPTase inh,JMJD2A Tudor,ALOX12 inh,G9a block,BAZ2B block
Fc1ccc(OC2CN(Cc3cccc4ccccc34)C2)cc1F,/,/,/,-11%[6.33 µM],/,/
CC(C)CNC(=O)C(=O)Nc1ccc2cc[nH]c2c1,/,/,/,35µM*,/,/
COc1cc(/C=C/c2ccc(O)cc2)cc(OC)c1,-17%,56µM*,-29%,?,2%[59 µM],-34%
O=C(CN1C(=O)c2ccccc2S1(=O)=O)c1ccc(Cl)cc1Cl,42%,/,-14%,8.9µM*!,/,/
Cc1ccc(CNc2ccc(N3CCOCC3)c(Cl)c2)cc1,?,-17%,?,-59%,/,40µM*
Cc1csc(NC(=O)c2cc3ccccc3o2)n1,30%,/,-19%,-23%,2%[12.7 µM],9%
CCc1ccc(S(=O)(=O)/N=C2\C=CC(=O)c3ccccc32)cc1,/,-28%,/,/,14µM*,35µM*
CCCC[C@@H]1CNC(=S)N1CCC12CC3CC(CC(C3)C1)C2,37%,7%,-31%,35µM*,13%[59 µM],-13%
COc1ccc(C(=O)N2CCC(CO)(CN3CCCC3)CC2)cc1C,/,/,/,24%,/,/
COc1ccccc1/C=C/CN1CCN(c2ccccc2)CC1,?,-15%,22µM*,?,11µM*,50µM*
COc1ccc2cnn(CC(=O)Nc3cccc(F)c3)c(=O)c2c1OC,/,/,/,6%,/,/
CC(=O)Nc1ccc(CN2CCCCC23Cc2ccccc2CNC3=O)cc1 (centres undefined),/,/,/,2%[6.33 µM],/,/
COc1cc(C(=O)Nc2ccc3oc(-c4ccccc4C)nc3c2)cc(OC)c1OC,/,/,/,-9%,/,/
Cc1cc2oc(=O)cc(-c3ccccc3)c2c(C)c1-c1ccc(N(C)C)cc1,-12%,-7%,?,-49%,28µM*,/
O=C(CN1CCCC1)OCCCC1CCCCC1,-15%,7%,-17%,-16%,56µM*,-20%
Cc1cccc2c(-c3ccccc3)c(-c3ccccc3)[nH]c12,/,/,/,-6%,/,/
Cc1ccc(-c2cc(C(=O)NC3CC3)c3ccccc3n2)o1,/,/,/,13µM*,/,/
CCOC(=O)CN1NC2(CCCCCCC2)NC1=S,41%,40µM*,28µM*,0%,2.2µM*,-21%
Cc1cc(OC(C)C(=O)Nc2ccccc2C(=O)N2CCCC2)ccc1Cl (centres undefined),41%,17%,2%,2%,49%,-4%
O=C(CCN1C(=O)/C(=C/c2ccccc2Cl)SC1=S)N1CCOCC1,32%,9%,-15%,-9%,?,?
CN(Cc1cnn(C)c1)C(=O)CC1C(=O)NCCN1Cc1cccc(Oc2ccccc2)c1 (centres undefined),8%,6%,-22%,1%,25µM*,-21%
CN(C)CCCN(C(=O)c1ccc(S(=O)(=O)N2CCc3ccccc32)cc1)c1nc2c(Cl)cccc2s1,-14%,?,?,?,40µM*,?
COc1ccccc1NS(=O)(=O)c1ccc2nc(CCl)[nH]c2c1,17%,-20%,-19%,-11%,20µM*,-29%
CN(c1ccccc1)S(=O)(=O)c1ccc(C(=O)Nc2nnc(C3=COCCO3)o2)cc1,40%,11%,-33%,-9%,35µM*,79µM*
CN(C1=C(NC(=O)c2ccccc2)C(=O)c2ccccc2C1=O)C1CCS(=O)(=O)C1 (centres undefined),-15%,20µM*,?,?,?,50µM*
SMILES,HP1b chromo inh,Sfp PPTase inh,JMJD2A Tudor,ALOX12 inh,G9a block,BAZ2B block
CC1(C)CC(=O)C(Sc2ccccc2C(=O)O)=C(O)C1,9%,2%,25µM*,-9%,?,-8%
O=C1CCC(C(=O)N2CCOCC2)CN1CCCc1ccccc1 (centres undefined),/,/,/,49%,/,/
Cc1ccc(S(=O)(=O)CCC(=O)NCCN2C(=O)S/C(=C\c3ccccc3)C2=O)cc1,27%,-4%,-11%,6%,9%,11%
C=CCC(C)(NCc1ccccc1)c1ccco1 (centres undefined),?,-5%,2µM*,-14%,13µM*,50µM*
COc1ccc(NC2=C(NCCO)C(=O)c3ccccc3C2=O)cc1,16µM*,-1%,?,?,14µM*,22µM*
Cc1cc(SCC(=O)Nc2cccc(S(=O)(=O)N3CCOCC3)c2)nc2ccccc12,33%,-22%,-13%,40%,40µM*,-22%
COc1cc(/C=N/NC(=O)c2ccc(Cn3cc([N+](=O)[O-])cn3)o2)cc(Br)c1O,16%,-6%,-11%[57.1 µM],-6%,8.9µM*,-28%
COC(=O)c1ccccc1NC(=O)N1CC(C)Oc2ccc(C)cc21 (centres undefined),/,/,/,3%,/,/
COC(=O)c1ccccc1NC(=O)CCS(=O)(=O)c1ccc(Br)cc1,3.2µM*,1%,4µM*,-3%,2.2µM*,2µM*
O=C(Nc1ccccc1-c1ccccc1)c1cc(F)c(F)cc1Cl,/,/,/,13%,/,/
O=C(CSC(=S)N1CCCC1)c1cc(Br)cc(Br)c1O,?,-102%,?,14µM*,20µM*,40µM*
COc1ccc(OCCOC(=O)CNC(=O)c2cccc(C)c2)cc1,13%,/,-2%,-15%,50µM*,13%
CCc1cccc(C)c1NC(=O)CNCc1ccccc1,?,-13%,8.9µM*,-13%,18µM*,56%
CCN1/C(=C/C(C)=O)Sc2ccc(OC)cc21,-10%[57 µM],7%,-13%[57.1 µM],4%,?,?
O=C(OCC(=O)N1CCCCC1)c1c[nH]c(=O)[nH]c1=O,-8%,16%,9%[11.4 µM],?,-9%,-7%
CC(C)(C)C1CCc2c(sc(NC(=O)c3noc4c3CCCC4)c2C#N)C1 (centres undefined),-5%,/,-2%,?,7.1µM*,-1%
CCOC(=O)/C(=C\c1cccc(O)c1)c1nc2sc(C)c(C)c2c(=O)[nH]1,28µM*,7.1µM*,56µM*,?,3.2µM*,-28%
COc1cc(NC(C)C(=O)N2CC(C)OC(C)C2)cc(OC)c1 (centres undefined),16µM*,-29%,3.2µM*,?,?,40µM*
COc1ccc(C2Cn3nnc(C(=O)N4CCC(C(=O)NCc5cccc(F)c5)CC4)c3CO2)cc1 (centres undefined),/,/,/,22%,/,/
CN=c1scc(C)n1/N=C/c1ccc(O)c(O)c1O,?,25µM*,50µM*,-16%,?,25µM*
Cc1oc(C(=O)O)cc1CSCc1cc(C(=O)O)c(C)o1,11%,20µM*,89µM*,?,14µM*,-6%
Cc1[nH]c(C=O)c(C)c1C#N,/,/,/,8%,/,/
